The record followed here is PubChem BioAssay.

“And” between values parts separate entries of the source, which are not always exact repeats. Identical values can stand only once. For some assays here: Measured potencies and affinities stand elsewhere. Where a structure was tested more than once in an assay, its records may differ in their call. The source made the active and inactive calls.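 How the source made its calls, unless noted: active means compounds whose cell count with miR-34 switched on is under 0.7 times the count with it off; inactive means the rest.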

Test [1] can be described thus: viability loss with induced miR-34 in A549 – imaging, A549 dox-inducible miR-34, nuclei and caspase counts, primary screen (AID 1347080). The note with it: A549 miR-34 inducible, Hoechst nuclei count, 48 h.
A short description of test [2]: MELAS cybrid and Rieske KO viability enhancers – cell-based, MELAS cybrids, Rieske KO mouse fibroblasts, CellTiter-Glo, primary screen (AID 1508586;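 active means mean z-score across replicates of 1.96 or higher in either the MELAS or the Rieske mutant cell line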;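 further: z relative to plate mean and SD of compound and empty wells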). The note with it: low glucose.
A short description of test [3]: galactose survival enhancers in mitochondrial complex I cybrids – cell-based, galactose medium, ATP luminescence, primary screen (AID 1645843;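 active means z-score of at least 1.8 in each of two replicates, scored against plate mean and spread of sample wells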;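 further: positive z means more ATP and so rescue of galactose-driven cybrid death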). The note with it: complex I mutant cybrid cells, 72 h, stronger effect = higher value.
The nature of test [4]: P. berghei load reduction in hepatocytes – cell-based, HepG2, luciferase luminescence, HepG2 viability, primary screen (AID 624349; in the data active means parasite load remaining mostly below about 12%, no sharp cut-off; inactive means mostly above about 10%;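 further: 100% = mean of DMSO negative control wells on the same plate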). The note with it: P. berghei liver stage in HepG2, luciferase luminescence, concentration not given here; parasite load remaining: stronger effect = lower value; viability: measured here: HepG2 viability without parasites.
Test [5] has as its target NAD(+) hydrolase SARM1 (Homo sapiens) (UniProt Q6SZW1). Description: blocking NAD cleavage by SARM1 SAM-TIR – cell lysate, NAD-Glo luminescence (AID 1508614;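 active means compound whose remaining NAD level is above about 45 nM, limit read from the data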). As to conditions: SAM-TIR HEK293T lysate NADase, at 1 µM, stronger effect = higher value.
Test [6] addresses Mitogen-activated protein kinase 7 (Homo sapiens) (UniProt Q13164). Description: Gal4-ERK5 driven luciferase induction – cell-based, HTS, primary screen (AID 1508626;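 active means luciferase signal above three times the same-plate solvent-only control wells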;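 further: luciferase driven by Gal4-ERK5 fusion binding five Gal4 sites before minimal TATA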). The note with it: HeLa Gal4-ERK5 transactivation, 18 h, at 5 µM, stronger effect = higher value.
Test [7] can be described thus: compounds altering circadian rhythm period length – cell-based, LOPAC library, luminescence reporter (AID 2774; call rule not given here;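 further: values are relative to mean of DMSO wells on each plate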). The note with it: circadian reporter cells, at 7 µM, actives lie on both sides.
Test [8] concerns Hepatitis C virus NS3 helicase. Description: blockers of NS3h binding to ssDNA – biochemical, fluorescence polarization, LOPAC1280 library, primary screen (AID 687035; in the data active means inhibition above about 37%). The note with it: Purified HCV NS3 helicase, Cy5-dT15 ssDNA binding fluorescence polarization; stronger effect = higher value; concentration not given here. (In fluorescence polarisation assays a small probe gives low polarisation when free and higher when bound to something large.)

The nature of test [9]: compounds altering Cy5-DNA-NS3h complex signal – biochemical, LOPAC1280, artefact control for HCV NS3 helicase inhibitor project (AID 687037; call rule not given here). The note with it: Cy5-DNA-NS3h complex fluorescence interference counterscreen. (The purpose of a counterscreen is to sort out artefacts and off-target activity.)
Test [10] can be described thus: blockers of cellular phospholipid synthesis – cell-based, LOPAC library, screen 4, primary screen (AID 1347384; call rule not given here). As to conditions: animal cells, phospholipid biosynthesis inhibition screen; at 10 µM.
Test [11] is described as follows: blockers of polyQ-driven CASP3 activation – cell-based (AID 1583). The note with it: polyglutamine-induced caspase-3 activation, cell assay; stronger effect = higher value;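 tested at 10 µM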.
Test [12] in a line: yeast 75Q aggregation reduction – 75Q-TubU reporter (AID 1593). The note with it: Yeast 75Q polyglutamine aggregation reporter.
Test [13] in a line: restoration of touch response, mutant HTT neurons – whole organism, C. elegans mechanosensory neurons, N-terminal huntingtin (AID 1599). The note with it: C. elegans polyQ-huntingtin mechanosensory neurons, stronger effect = higher value.
Test [14] can be described thus: blockers of cytochrome c efflux from mitochondria – biochemical, purified mitochondria (AID 1603).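 Further: mouse liver mitochondria challenged with calcium chloride; signal normalized to the plate average as 100%.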 The note with it: stronger effect = lower value.
A short description of test [15]: polyglutamine aggregate formation blockers (AID 1604). As to conditions: polyglutamine-induced protein aggregation inhibition assay; stronger effect = higher value; tested at 2.5 µM.
Test [16] can be described thus: glutamate transport activators, MN-1 cells, MN-1 cell line (AID 1612).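 Further: tested at 1 µM final; 0% = mean of DMSO vehicle wells on each plate; positive means more glutamate uptake than control and negative means less.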 As to conditions: MN-1 motor neuron cells, stronger effect = higher value.
Test [17] in a line: GFP-Q80 aggregate reduction, neuronal-like cells, cell-based, NGF-treated PC12, GFPQ80 (AID 1614).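 Further: lower means fewer inclusions and 0 means no inclusions at all.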 The note with it: PC12 NGF-treated GFP-polyQ80 inclusion reduction.
Test [18] in a line: 75Q-TubH aggregate inhibition, S. cerevisiae, yeast (AID 1616). As to conditions: S. cerevisiae 75Q-TubH polyglutamine aggregation suppression; stronger effect = higher value.
The nature of test [19]: compounds altering viability of human ES cells (AID 493140; call rule not given here;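 further: cells exposed to compounds for four days before counting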). As to conditions: human embryonic stem cell survival screen; stronger effect = higher value.
Where [20] appears, read: stronger effect = lower value, cell number ratio, induced over uninduced.
Setting [21] is: measured here: relative caspase fold change +Dox/-Dox.
Setting [22] is: measured here: total cells with miR-34 induction, stronger effect = lower value.
Where [23] appears, read: measured here: total cells without miR-34 induction.
[24] abbreviates: MELAS cybrid survival, CellTiter-Glo 48 h, stronger effect = higher value.
Where [25] appears, read: Rieske KO mouse fibroblast survival, CellTiter-Glo 72 h.

Sequence of Mitogen-activated protein kinase 7 (Homo sapiens) (Q13164 whole entry, looked up, the tested form may be a part): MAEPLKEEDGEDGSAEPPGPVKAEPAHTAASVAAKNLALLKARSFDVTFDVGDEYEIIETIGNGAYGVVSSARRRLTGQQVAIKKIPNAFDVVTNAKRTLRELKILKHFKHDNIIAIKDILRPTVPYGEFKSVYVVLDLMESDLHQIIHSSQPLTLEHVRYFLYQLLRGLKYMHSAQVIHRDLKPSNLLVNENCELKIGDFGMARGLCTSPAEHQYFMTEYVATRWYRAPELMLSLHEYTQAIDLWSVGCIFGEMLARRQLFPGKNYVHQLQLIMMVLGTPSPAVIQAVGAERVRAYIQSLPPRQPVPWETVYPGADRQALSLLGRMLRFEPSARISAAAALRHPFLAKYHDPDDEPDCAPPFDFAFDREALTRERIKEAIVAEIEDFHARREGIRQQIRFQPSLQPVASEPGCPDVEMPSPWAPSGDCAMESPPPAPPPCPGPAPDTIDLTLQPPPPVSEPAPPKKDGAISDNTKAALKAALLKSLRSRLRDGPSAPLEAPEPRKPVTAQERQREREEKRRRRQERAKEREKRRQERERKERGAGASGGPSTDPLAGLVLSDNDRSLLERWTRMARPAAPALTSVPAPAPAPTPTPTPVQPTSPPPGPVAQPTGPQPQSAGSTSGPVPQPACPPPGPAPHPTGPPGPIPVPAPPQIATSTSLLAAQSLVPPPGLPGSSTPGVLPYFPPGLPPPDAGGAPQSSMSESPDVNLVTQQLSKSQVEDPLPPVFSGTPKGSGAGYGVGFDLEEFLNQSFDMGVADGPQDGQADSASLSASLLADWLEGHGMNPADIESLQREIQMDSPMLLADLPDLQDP
Sequence of NAD(+) hydrolase SARM1 (Homo sapiens) (Q6SZW1 whole entry, looked up, the tested form may be a part): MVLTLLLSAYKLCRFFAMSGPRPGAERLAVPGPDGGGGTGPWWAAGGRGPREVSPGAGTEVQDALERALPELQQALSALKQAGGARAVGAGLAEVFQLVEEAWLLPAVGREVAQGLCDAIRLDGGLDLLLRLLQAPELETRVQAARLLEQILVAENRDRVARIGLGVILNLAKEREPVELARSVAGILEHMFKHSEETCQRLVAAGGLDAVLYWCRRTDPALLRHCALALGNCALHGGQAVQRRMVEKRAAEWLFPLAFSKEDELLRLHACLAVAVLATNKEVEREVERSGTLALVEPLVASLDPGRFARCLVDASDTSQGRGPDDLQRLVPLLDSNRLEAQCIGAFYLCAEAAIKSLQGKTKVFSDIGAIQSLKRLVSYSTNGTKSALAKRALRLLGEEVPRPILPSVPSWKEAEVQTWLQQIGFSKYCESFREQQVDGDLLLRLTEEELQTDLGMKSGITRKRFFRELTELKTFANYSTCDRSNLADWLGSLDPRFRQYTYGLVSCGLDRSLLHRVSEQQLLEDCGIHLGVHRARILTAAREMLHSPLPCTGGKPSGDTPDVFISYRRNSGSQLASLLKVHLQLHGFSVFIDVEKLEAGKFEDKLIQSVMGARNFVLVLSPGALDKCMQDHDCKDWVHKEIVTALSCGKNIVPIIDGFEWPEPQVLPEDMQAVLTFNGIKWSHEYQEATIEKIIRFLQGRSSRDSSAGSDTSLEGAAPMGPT

On to `CC1c2cccc(O)c2C(O)=C2C(=O)[C@]3(O)C(O)=C(C(N)=O)C(=O)C(N(C)C)[C@@H]3C(O)[C@@H]21` (stereo partly drawn), for which the fold change was 0.722 (inactive) and 0.743 (inactive) and 0.957 (inactive) in test [1] (setting [20]); 1.04 and 0.719 and 0.385 in test [1] (setting [21]). The cell count in test [1] (setting [22]) is 5360 and 5020 and 8780; in test [1] (setting [23]), 7420 and 6760 and 9180. Further, the z-score in test [2] (setting [24]) is 4.12 (active) and 3.16 (active) and -0.469 (inactive); in test [2] (setting [25]) it was 5.71 and 4.93 and -0.551.
`CN(CC=CC#CC(C)(C)C)Cc1cccc2ccccc12`: the fold change was 0.964 (inactive) and 0.918 (inactive) and 0.968 (inactive) in test [1] (setting [20]); 2.12 and 1.02 and 0.751 in test [1] (setting [21]). Besides, the cell count was 9310 and 7680 and 9620 in test [1] (setting [22]); 9660 and 8370 and 9940 in [1] (setting [23]). For the same molecule, the z-score in test [2] (setting [24]) is -0.142 (inactive) and -0.315 (inactive); in [2] (setting [25]), -0.993 and 0.763; in [3], -1.88 (inactive).
Broadly, the viability is a read-out of living cells in per cent, often relative to untreated cells. For the molecule `CC[C@H](C)[C@H]1O[C@]2(CC[C@@H]1C)C[C@@H]1C[C@@H](C/C=C(\C)[C@@H](O[C@H]3C[C@H](OC)[C@@H](O[C@H]4C[C@H](OC)[C@@H](O)[C@H](C)O4)[C@H](C)O3)[C@@H](C)/C=C/C=C3\CO[C@@H]4[C@H](O)C(C)=C[C@@H](C(=O)O1)[C@]34O)O2`, the parasite load remaining in test [4] is 26.5% (inactive) and 28.8% (inactive). Further, in test [4], the viability is 44.6% and 96.5%. Besides, the fold change in [1] (setting [20]) was 0.862 (inactive) and 0.935 (inactive); in [1] (setting [21]), 0.479 and 1.24. The cell count is 6180 and 7180 in [1] (setting [22]); 7170 and 7680 in test [1] (setting [23]). The z-score in test [2] (setting [24]) is -1.97 (inactive) and -0.0039 (inactive); in [2] (setting [25]), 0.878 and -0.186; in test [3], -1.77 (inactive). Moreover, in test [5], the remaining NAD is 10 nM (inactive). In test [6], the luciferase signal is 44 AU (inactive).
What is called inhibition is the change of the read-out against control, counted positive when it falls. Consider `CCC(CO)Nc1nc(NCc2ccccc2)c2ncn(C(C)C)c2n1` (stereo not drawn), for which the period change in test [7] was 1.22 h (active). Also, the inhibition in test [8] was 0% (inactive). Also, the fluorescence ratio (interference) in [9] is 1 (inactive). The fold change in [1] (setting [20]) was 1.36 (inactive) and 0.915 (inactive); in test [1] (setting [21]), 0.998 and 1.15. For the same molecule, the cell count in [1] (setting [22]) is 1560 and 4690; in test [1] (setting [23]) it was 1150 and 5130. For the same molecule, the result in [10] was inactive. Also, the results for the z-score in test [2] (setting [24]), in test [2] (setting [25]) and in [3] were -0.381 (inactive), 0.0764 and -0.51 (inactive), respectively.
On to `COc1cc(CNC(=O)CCCCCCC(C)C)ccc1O`, for which, in [7], the period change is 0.135 h (inactive). Moreover, the inhibition in test [8] is -5% (inactive). The fluorescence ratio (interference) in test [9] is 1 (inactive). For the same molecule, the fold change is 1.08 (inactive) and 1.04 (inactive) in test [1] (setting [20]); 0.866 and 1.07 in test [1] (setting [21]). Moreover, the cell count in test [1] (setting [22]) was 10600 and 5720; in test [1] (setting [23]), 9840 and 5480. The molecule was called inactive in [10]. In test [3], the z-score was -0.085 (inactive).
In the case of `CN(C)S(=O)(=O)c1ccc2c(c1)/C(=C/c1cc3c([nH]1)CCCC3)C(=O)N2`, the period change in [7] was -0.01 h (inactive). For the same molecule, the parasite load remaining in test [4] is 43.1% (inactive). The viability in test [4] is 152%. Besides, the inhibition in [8] was -2% (inactive). Moreover, the fluorescence ratio (interference) in [9] is 1 (inactive). For the same molecule, the fold change was 0.998 (inactive) and 0.964 (inactive) in test [1] (setting [20]); 1 and 1.24 in [1] (setting [21]). The cell count in test [1] (setting [22]) is 3800 and 4420; in test [1] (setting [23]), 3810 and 4590. Besides, the molecule was called active in test [10]. Also, the z-score in [3] was 1 (inactive).
Consider `CCC1(c2ccccc2)NC(=O)N(C)C1=O` (stereo not drawn), for which the inhibition in [11] amounted to 6.58%. Further, in test [12], the score came to 1.42. The same molecule came in with a rescue above control in test [13] of 11.8. Moreover, the cytochrome c release ratio in test [14] is 0.46. The molecule further had an inhibition of aggregation in [15] of 79.3%. In addition, the glutamate uptake change in [16] was -9.05%. In test [17], this molecule returned an inclusion score of 2. In [18], this molecule registered an aggregation suppression score of 1.34. In test [19], the survival was 9.5 (inactive). For the same molecule, in [4], the parasite load remaining is 75.3% (inactive) and 65.4% (inactive). Also, in test [4], the viability is 74.4% and 110%. Besides, the fold change in test [1] (setting [20]) was 0.978 (inactive) and 0.889 (inactive); in test [1] (setting [21]), 0.677 and 1.53. Also, the cell count is 9090 and 9500 in test [1] (setting [22]); 9300 and 10700 in test [1] (setting [23]). Further, the z-score is 0.04 (inactive) and 0.144 (inactive) in test [2] (setting [24]); 0.0806 and -0.391 in test [2] (setting [25]); 0.64 (inactive) in test [3].
For `N#C/C(=C\c1ccc(-c2cc(Cl)ccc2Cl)o1)C(=O)Nc1cccc2ncccc12`, the inhibition in test [8] was -12% (inactive). In addition, in test [9], the fluorescence ratio (interference) is 0.8 (active). Besides, the fold change in [1] (setting [20]) was 1.06 (inactive) and 0.955 (inactive); in test [1] (setting [21]), 0.614 and 1.48. In addition, the cell count in test [1] (setting [22]) was 1870 and 5590; in test [1] (setting [23]), 1750 and 5850. In test [10], the molecule was classed as inactive. In test [3], the z-score was 0.46 (inactive).
For the molecule `CCCCC[C@H](O)/C=C/[C@@H]1[C@@H](C/C=C\CCCC(=O)O)[C@H](O)C[C@H]1O`, in test [19], the survival was 98.1 (inactive). Moreover, the fold change was 0.925 (inactive) and 0.811 (inactive) and 0.869 (inactive) in test [1] (setting [20]); 1.48 and 1.52 and 1.28 in test [1] (setting [21]). Further, the cell count was 5990 and 4790 and 5310 in test [1] (setting [22]); 6480 and 5900 and 6110 in test [1] (setting [23]).
For `Cc1nn(-c2ccccc2)c(C)c1C=NN1CCN(Cc2ccccc2)CC1`, the inhibition in test [8] is -4% (inactive). In addition, the fluorescence ratio (interference) in test [9] was 1 (inactive). In addition, the fold change in test [1] (setting [20]) was 0.991 (inactive) and 0.89 (inactive); in test [1] (setting [21]) it was 1.98 and 0.283. The cell count in test [1] (setting [22]) was 8530 and 7580; in test [1] (setting [23]) it was 8610 and 8510. In test [10], the call was inactive. Moreover, the figures for the z-score in test [2] (setting [24]), in [2] (setting [25]) and in test [3] were 1.46 (inactive), -0.978 and -0.13 (inactive), respectively.
As for `CNCCC(Oc1cccc2ccccc12)c1cccs1` (stereo not drawn), the fold change is 0.825 (inactive) and 0.844 (inactive) and 0.922 (inactive) in test [1] (setting [20]); 1.39 and 1.04 and 2.23 in test [1] (setting [21]). The cell count was 4830 and 5000 and 7370 in test [1] (setting [22]); 5860 and 5930 and 7990 in test [1] (setting [23]). The z-score in test [2] (setting [24]) is -0.107 (inactive); in test [2] (setting [25]), -1.06; in test [3], -1.4 (inactive) and -1.81 (inactive).
With `O=[N+]([O-])c1ccc2c(c1)S(=O)(=O)C=C2`, the inhibition in [8] was -2% (inactive). For the same molecule, the fluorescence ratio (interference) in test [9] is 1 (inactive). The fold change in test [1] (setting [20]) is 0.698 (active) and 1.19 (inactive); in test [1] (setting [21]) it was 0.963 and 0.522. Also, the cell count was 598 and 1740 in [1] (setting [22]); 856 and 1460 in [1] (setting [23]). The molecule was called inactive in test [10]. The results for the z-score in test [2] (setting [24]), in test [2] (setting [25]) and in [3] were 3.07 (active), -0.336 and -1.38 (inactive), respectively.
